# Hit rate of the full screen: of about 48,000 compounds, about 13,000 (27%) showed an effect of 50% or more. The list shows a part of the results.
# Tested on: Wolbachia pipientis
# Assay: Anti-Wolbachia Cell-Based Screen
# Format: functional
# Design: scale not given: in the data most compounds retested in dose-response had high values
# Details: 5 µM
row,SMILES,Percent Effect [%]
1,Cc1nnc([C@@H]2CC[C@@H]3[C@@H](CCN3S(=O)(=O)C3CC3)O2)o1,10.23
2,CC(C)OCCN1CCN(C(=O)c2cc(-n3cccn3)ccn2)CC1,-9.064
3,CC(C1CC1)N(C)C(=O)c1ccc(-n2ncc(C#N)c2N)cc1 (stereo unspecified),117.6
4,O=C(CC(F)(F)F)N1C[C@H]2CN(CC3CC3)C(=O)[C@H]2C1,-26.88
5,CC(=O)Nc1nc(C2CCN(C(=O)c3cncs3)CC2)cs1,107.2
6,O=C(NC1CC1)c1ccnc(N2CCOC(c3ccc(Cl)cc3)C2)c1 (stereo unspecified),-21.25
7,CN(C)C(=O)COc1ccccc1CNC1CCc2ncnn2C1 (stereo unspecified),-0.6489
8,COc1ccnc(N2CCN(C(=O)CCc3nccs3)CC2)n1,-9.419
9,COc1ccc(N2CCN(C(=O)CCn3nccc3C)CC2(C)C)cc1,-0.9656
10,CN(C)CCN1CCO[C@H]2CCN(C(=O)c3cccs3)CC[C@@H]21.O=C(O)C(F)(F)F.O=C(O)C(F)(F)F,-1.673
11,CN(C)Cc1nnc(C2CCN(c3ncccn3)CC2)n1C1CC1,-3.805
12,CC1(C)CC1C(=O)NS(=O)(=O)Cc1cc(-c2ccccc2)no1 (stereo unspecified),-6.027
13,CCN(CC)[C@H]1COC[C@@H]2CN(Cc3cnn(C)c3)C[C@@H]21,13.67
14,CC(C)(C)c1nnc(CN2CCN(C(=O)N3CCCCC3)CC2)o1,1.432
15,Cc1noc(C)c1CN1CCCC1C(=O)OCc1ccccc1 (stereo unspecified),4.096
16,CCc1cnc2c(c1Nc1ccc(OC)cc1)c(=O)n(C)c(=O)n2C,-2.304
17,CN(C)C1CCCN(C(=O)NCCC(=O)N2CCCCCC2)C1 (stereo unspecified),0.3491
18,CNC(=O)CN(C)C(=O)c1ccc(-c2nc(C)cs2)cc1,115.5
19,CC(C)Cc1noc(CN(C)C2CCCC2)n1,-3.332
20,O=C(CC1CCN(c2cccnn2)CC1)NC1CCOCC1,83.52
21,Cc1cc(C)c2nc(CN[C@H]3CCCNC3)cc(O)c2c1,1.45
22,CC(C)c1nc(CN2CCOCC2)cs1,0.6364
23,CCOC(C)c1noc(CN2CCCN(c3ccccn3)CC2)n1 (stereo unspecified),3.417

row,SMILES,Percent Effect [%]
1,Cc1ccc(-n2ccnc2)c(C(=O)NCCOCC2CCCO2)c1 (stereo unspecified),2.009
2,COc1ccc(Cl)cc1CC(=O)NS(=O)(=O)c1ccc(C(N)=O)cc1,102.7
3,Cc1cccc2c1nc1n2[C@@H](CNC(=O)Cc2ccccc2)COC1,-6.284
4,Cc1ccc(C2CCCN(S(=O)(=O)N3CCOCC3)C2)nc1 (stereo unspecified),122.5
5,Cn1c(C(F)(F)F)nn(CCNC(=O)c2cnc3ccccc3n2)c1=O,1.982
6,COc1c(C2CCCN2c2ncnc3ccsc23)c(C)nn1C (stereo unspecified),5.005
7,CCc1nc(CC(=O)N2CCN(c3cnccn3)CC2)cs1,8.255
8,Cn1cc(C[C@H]2[C@H](N3CCOCC3)CCN2C(=O)c2ccoc2)cn1,-12.72
9,O=C(O)C(F)(F)F.O=C([C@@H]1CC[C@@H]2[C@@H](CCN2CCOCc2ccccc2)O1)N1CCCC1,-30.56
10,CCc1cn[nH]c1C1CCN(C(=O)c2cc(C(C)=O)c(C)[nH]c2=O)CC1,3.575
11,Cc1nccn1CCC1CCCCN1C(=O)c1ccc2[nH]nnc2c1 (stereo unspecified),-0.5329
12,CCCN1CCC(Cc2nn3c(C(C)C)nnc3s2)CC1,-24.84
13,CCC(C)(C)C(=O)NCCCOC1CCOC1 (stereo unspecified),-11.1
14,COc1cc(C(=O)O)cc(I)c1OCC(=O)NCCc1ccccc1,109.3
15,O=C1CCC2(CCCN(C(=O)c3cnccn3)CC2)N1 (stereo unspecified),-28.51
16,CC1CCCN(C(=O)c2csc(S(N)(=O)=O)c2)CC1 (stereo unspecified),-10.27
17,CCN1CC2(CCCCN2C(=O)c2ccsc2)CC1=O (stereo unspecified),92.4
18,O=C(O)C(F)(F)F.O=C(c1ccc(F)cc1)N1C[C@@H]2OCCN(c3ncccn3)[C@@H]2C1,-10.32
19,O=C(c1ccc(Cl)s1)N1CC(c2nc(-c3ccc[nH]c3=O)no2)C1,-1.237
20,CCn1nc(C(=O)N2CCCC2c2noc(C3CC3)n2)ccc1=O (stereo unspecified),-10.37
21,CCCC(=O)Nc1sc(C(=O)OCC)c(C)c1C#N,10.62
22,COc1c(CNCc2ccc(S(C)(=O)=O)cc2)c(C)nn1C,139.8
23,CCOc1ccccc1-c1cc(N)[nH]n1.Cl,107

row,SMILES,Percent Effect [%]
1,COCC(C)N(C)C(=O)NC1CCN(c2ncccn2)CC1 (stereo unspecified),0.8848
2,CS(=O)(=O)N1CC[C@H]2OCC[C@@]2(C(=O)NCCc2ccccn2)C1.O=C(O)C(F)(F)F,88.95
3,CC(O)CN1CCN(C(=O)c2cccc3[nH]ncc23)CC1 (stereo unspecified),5.765
4,Cc1cnn(CCNCc2cc(=O)n3cc(Cl)ccc3n2)c1,-2.605
5,CN(C)c1nc2c(c(=O)[nH]1)CCN(C(=O)C1CCCO1)C2 (stereo unspecified),4.175
6,Cc1cccc(N2CCN(C(=O)C3CC4(CCNCC4)CN3)CC2)n1 (stereo unspecified),-9.883
7,CCNc1cc2c(nn1)CCN(C(=O)C(C)c1c(C)noc1C)C2 (stereo unspecified),124.9
8,CCOC(C)c1noc(CN2CCN(CC3CCCC3)CC2)n1 (stereo unspecified),-4.058
9,CCCn1ccc(C(=O)N2CCOC(c3nc(-c4cccs4)no3)C2)n1 (stereo unspecified),4.055
10,CCOc1ccc(CN(CCOC)C(=O)c2ccncc2Cl)cc1,0.1724
11,CCc1nn(C)c(Cl)c1CN1C[C@H](NC(=O)CCO)[C@@H](C(C)C)C1,-7.141
12,CCCc1n[nH]c(C2CN(C(=O)c3cccnc3N(C)C)CCO2)n1 (stereo unspecified),106.9
13,CN1CCO[C@@H]2CN(C(=O)NCc3cccc(F)c3)CC[C@@H]2C1,89.36
14,Cn1/c(=N/C(=O)CSCC(=O)Nc2nccs2)sc2ccccc21,-2.902
15,CN(C)C(CNC(=O)c1cccc(-n2cnnn2)c1)c1ccccc1Cl (stereo unspecified),-8.623
16,CCCS(=O)(=O)N1CCOCC2(CCN(c3ccccn3)C2)C1.O=C(O)C(F)(F)F (stereo unspecified),-9.194
17,Cc1ccc(C(=O)N2CCc3ncnc(C)c3CC2)cn1,-9.03
18,CN1CCN(CC2CC2)C(=O)c2cnc(N3CC[C@@H](O)C3)nc21,-2.603
19,Cn1nccc1C(=O)N1CCN(C(=O)C2CC2)[C@@H]2CS(=O)(=O)C[C@@H]21,14.29
20,CCC(CC)NC(=O)Cn1cc(-c2ccccc2)cn1,106.4
21,COCCN1CCc2onc(C(c3ccccc3)c3ccccc3)c2C1,19.48
22,CNc1cc(CNC(=O)c2ccccc2OC)nc(-c2ccncc2)n1,104.1
23,CNc1nc(C)cc(N2CCC(C(=O)O)(n3ccc(C(C)C)n3)CC2)n1,-25.68

row,SMILES,Percent Effect [%]
1,Cc1ccccc1SCC(=O)Nn1cnnc1,-2.526
2,CC(=O)N1CCCCC1c1cc(C(=O)N2CCOCC2)[nH]n1 (stereo unspecified),-8.904
3,Cc1ccc(N2CCC3(CCCN(C(=O)c4cccnc4)C3)C2)nn1.O=C(O)C(F)(F)F (stereo unspecified),-9.172
4,Cc1ccc(S(=O)(=O)N2CCn3nc(C)nc3C2)c(Cl)c1,0.9769
5,CC(C)c1cnc(CN2CCCC(c3cc(C(N)=O)[nH]n3)C2)o1 (stereo unspecified),94.99
6,CC(C)[C@H](NS(C)(=O)=O)C(=O)NCc1cc(-c2cccc(Cl)c2)nn1C,123.3
7,CN(C)C(=O)c1cc(-c2ccccc2)[nH]n1,125.1
8,CN(c1cccnn1)[C@@H]1CC[C@@H]2CN(Cc3cccc(C(=O)O)c3)C[C@@H]21,111.9
9,CNc1ncc(CN(C)C(=O)CCc2cc3n(n2)CCCNC3)cn1,-7.945
10,CCN1CCCC1CNCc1cc2ccccc2[nH]c1=O (stereo unspecified),105.7
11,CC(C)[C@@H]1CN(CC(=O)NCc2ccco2)C[C@H]1NS(=O)(=O)N(C)C,-2.04
12,CCn1cnnc1CCNC(=O)C(C)(C)c1cccc(Cl)c1,-6.534
13,Cc1cnc2n(c1=O)C(CC(=O)NCc1ccc(Cl)cc1)CS2 (stereo unspecified),120.8
14,NC(=O)NCC(=O)N1CCCC(c2nccn2Cc2ccncc2)C1 (stereo unspecified),-11.58
15,Cc1cccn2c(CNC(C)CO)cnc12 (stereo unspecified),5.706
16,CN(C)C(=O)[C@@H]1CC[C@@H]2[C@@H](CCN2Cc2nccs2)O1.O=C(O)C(F)(F)F,98.79
17,CC(=O)Nc1ccc(Cl)c(C(=O)N(C)C(C)c2ccncn2)c1 (stereo unspecified),19.4
18,Cc1nc(CN2CCCC(N(C)CC(=O)Nc3cccnc3)C2)no1 (stereo unspecified),13.61
19,COCCN1CCO[C@@H]2CN(C(=O)COc3ccc(C)cc3)C[C@@H]2C1.O=C(O)C(F)(F)F,-10.88
20,CC(=O)N1CCCN(C(=O)c2cnn(C(C)(C)C)c2C)CC1,120.5
21,COCC1COCCC12CCN(C(=O)CCc1ccccc1)CC2 (stereo unspecified),-6.521
22,O=C(O)C(F)(F)F.O=C([C@H]1CC[C@@H]2[C@@H](CCN2Cc2nccs2)O1)N1CCCCO1,-6.039
23,CCN(Cc1cc(F)c(OC)c(Cl)c1)Cc1nc(COC)no1,-30.92

row,SMILES,Percent Effect [%]
1,CC(=O)N1CC[C@@H]2O[C@H](C(=O)Nc3nc(C)cs3)C[C@@H]21,101
2,N#Cc1ccc(C(=O)N2CCCSCC2CN2CCCC2)cc1 (stereo unspecified),107.8
3,CCN(CC)C(=O)c1ccc(-n2ncc(C#N)c2N)cc1,113.8
4,CC(NCc1ccc(F)cc1)c1ccc(OCC(=O)NC2CC2)cc1 (stereo unspecified),13.29
5,CC(C)(C)c1noc(CCCC(=O)N2CCCC(c3ccn[nH]3)C2)n1 (stereo unspecified),-11.26
6,Cc1cccc2[nH]c(C3CCN(C(=O)c4cnc[nH]c4=O)CC3)nc12,-11.79
7,O=C(Cc1cccs1)N1C[C@@H]2COC[C@]2(COc2cccnc2)C1,7.396
8,CCC(C)(C)NCc1nc(C(C)(C)NC(=O)OC(C)(C)C)no1,2.253
9,Cc1cccc(OCCC(=O)N2CCN(S(=O)(=O)N(C)C)CC2)c1C,-2.723
10,Cc1nn(C)c2ncnc(N3CCCC(OCc4cccnc4)C3)c12 (stereo unspecified),4.594
11,Cc1ccccc1[C@@H]1CN(Cc2ccc(C(F)(F)F)nc2)C[C@H]1C(=O)O,28.6
12,CCC(C)(NCC(=O)OC)c1nc(C)cs1 (stereo unspecified),4.251
13,Cc1cc(C(=O)N2CCC(N3CCNC3=O)CC2)nn1C(C)(C)C,-1.395
14,Cc1ccc2nc(C3CCCN3Cc3nnc(C)s3)[nH]c2c1 (stereo unspecified),-155.9
15,CC1CCc2nc(O)c(C(=O)NCc3ccncc3)cc2C1 (stereo unspecified),0.9729
16,COc1ccc(C(C)Nc2ncc(C(N)=O)cc2Cl)cc1OC (stereo unspecified),2.755
17,CCNC(=O)NC(=O)CNc1cc(C#N)ccc1OCC,107.7
18,Cc1noc2nc(C3CCN(Cc4ccccn4)CC3)cc(C(F)F)c12,126.2
19,Cc1ccc2nc(C(=O)N3C[C@@H](C(=O)O)[C@H](c4cccnc4)C3)cn2c1,96.84

# Source: ChEMBL document CHEMBL3988442, “University of Dundee, Small-Polar-MMV Screening Library” (2021)
